The list is not random: actives were taken first. Their share in the collection is about 4%.
Wnt bcat act = activates Wnt/beta-catenin signaling in a reporter cell assay | activator, plate reader | activation, % at 9.35 µM | 300,000 tested, 1.2% active | AID 743398; in the data active means activation above about 30%, passing the limit was not always enough; inconclusive means no clear call, values can overlap the other calls;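 further: 0% = neutral control wells and 100% = positive control wells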
LMP1 NFkB inh = Epstein-Barr LMP1 NF-kappaB reporter inhibition. LMP1-induced NF-kappaB luciferase reporter cells, luminescence. inhibition, % at 12.5 µM. 350,000 tested, 0.69% active. AID 504558; in the data active means inhibition above about 41%; inconclusive means no clear call, values can overlap the other calls;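 further: 0% = neutral control wells and 100% = reference inhibitor control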
MITF TRPM1 inh = reduces MITF-dependent TRPM1 promoter luciferase signal | SK-MEL-5 TRPM1 promoter luciferase, 24 h | inhibition, % at 12.5 µM | 330,000 tested, 0.83% active;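 active means mean inhibition across replicates of 60% or more, whatever share of single replicates reaches that level; inconclusive means some that reach 60%, reason not given; inactive means mean inhibition across replicates below 60%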
esBAF inh = SWI/SNF esBAF complex inhibition; reporter increase, % at 12.5 µM; 350,000 tested, 2% active; mouse ES cells, Bmi1-luciferase knock-in reporter, 24 h; 100% = twice the neutral-well signal; in the data active means activation above about 40%; inconclusive means no clear call, values can overlap the other calls;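 further: 0% = median of the plate's neutral control wells and 100% = double that signal; a rise in the Bmi1 reporter signal indicates esBAF inhibition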
MITF TRPM1 HTS = activators of MITF-driven TRPM1 promoter activity in SK-MEL-5 cells. 300,000 tested, 0.75% active. AID 588334. SK-MEL-5 TRPM1-promoter luciferase, 24 h; % of positive control, neutral wells = 0. activation, % at 12.5 µM;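 active means mean activation of at least 80% with every replicate also reaching 80%; inconclusive means mean reaches 80% but some replicate falls short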;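 further: 0% = neutral control wells and 100% = parthenolide positive control wells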
Statin myotox sup = protects C2C12 myotubes from simvastatin toxicity; 330,000 tested, 0.78% active; ATP luminescence, 48 h; scaled: DMSO 0, geranylgeraniol control 100; rescue of ATP level, % at 7.49 µM;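 active means mean ATP rescue above about 67%, or every replicate alone reaching that limit, limit read from the data, passing the limit was not always enough; inconclusive means no clear call, values can overlap the other calls; inactive means mean under the limit and some replicate under it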;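 further: myotubes were challenged with 10 µM simvastatin during compound exposure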
Active calls of the source: *; ? = inconclusive; nt = no result given.

SMILES | Wnt bcat act | LMP1 NFkB inh | MITF TRPM1 inh | esBAF inh | MITF TRPM1 HTS | Statin myotox sup
O=C1NCCN/C1=C\C(=O)c1ccccc1 | 0 | 1 | -12 | 18 | 13 | 11
Cc1ccc(N=Nc2c(O)n(CN3CCOCC3)c3ccccc23)cc1 | nt | -34 | -38 | 54* | nt | -4
O=C(O)C1C(c2ccccc2)C(C(=O)Oc2ccccc2)C1c1ccccc1 (stereo unspecified) | nt | -8 | -2 | -2 | 1 | -6
C[C@@H]1CCCCO[C@@H](CN(C)C(=O)C2CCCCC2)[C@@H](C)CN([C@H](C)CO)C(=O)c2cc(NC(=O)Cc3ccccc3)ccc2O1 | nt | nt | nt | -6 | nt | 7
CN(C)CCCN(C(=O)c1cc(-c2cccs2)nc2ccccc12)c1nc2ccc(F)cc2s1 | -13 | -61 | 87* | -8 | -86 | -17
COc1ccc(C(=O)/C=C/c2ccccc2)c(OC)c1 | 1 | -9 | -29 | 86* | 38 | -6
CCC/C(=C1/c2ccccc2C(=O)N1c1ccccc1)c1ccc2[nH]ccc2c1 | -7 | -9 | 30 | -14 | -25 | -9
Cc1cccc(NC(=O)C2CCCN2C(=O)OCC(C)C)c1 (stereo unspecified) | -6 | 5 | -15 | 0 | nt | nt
CCOc1ccc(-c2noc(CCC(=O)O)n2)cc1 | -4 | -1 | 68* | -64 | -68 | 6
O=[N+]([O-])c1cccc(-c2noc(-c3cccs3)n2)c1 | 48* | -59 | -48 | nt | 49 | nt
CC[C@@H](C(=O)[C@@H](C)[C@@H](O)[C@H](C)CCc1ccc(C)c(O)c1C(=O)O)[C@H]1O[C@](CC)([C@H]2CC[C@](O)(CC)[C@H](C)O2)C[C@@H]1C | -27 | -7 | 40 | -22 | -36 | -126
O=c1[nH]c(/C=C/c2ccccn2)nc2ccccc12 | 17 | -16 | -43 | 44* | 50 | -8
CCn1c(SCC(=O)Nc2nc(C)c(C)s2)nc2cccnc21 | -4 | 25 | 0 | 15 | 6 | nt
CCOCC(=O)Nc1nc2ccc(OC)cc2s1 | nt | -13 | -82 | nt | ? | nt
CN1CCN(c2ccc(NC(=O)C(C)(c3ccccc3)c3ccccc3)cc2)CC1 | -2 | -5 | -10 | 6 | 9 | 8
COc1ccc(C(=O)c2c(C(F)(F)F)oc3c2C(=O)c2ccccc2C3=O)cc1 | nt | 85* | 105* | nt | -103 | nt
Cc1ccc(Cl)cc1NS(=O)(=O)c1c(C)[nH]c(=O)[nH]c1=O | nt | 13 | 4 | -7 | nt | -2
CN1C(=O)c2cc(NC(=O)C3CC3)ccc2OC[C@H]2O[C@@H](CC(=O)NCC3CCCCC3)CC[C@@H]21 | nt | nt | nt | 0 | nt | -8
COc1cccc(/C=N/Nc2ncnc3scc(-c4ccccc4)c23)c1O | -6 | 81* | 70* | nt | -72 | nt
Cc1cccc(C(=O)NCCc2ccccc2)c1 | ? | -24 | -95 | 2 | 105* | 1
O=C1CS/C(=N/N=C/c2ccc(OS(=O)(=O)c3ccccc3)cc2)N1 | 2 | -1 | 16 | nt | -13 | nt
CCN(CC)C(=O)c1sc(NC(=O)Cc2ccc(OC)cc2)c(C#N)c1C | nt | 1 | 3 | -18 | -4 | 9
c1ccc2nc3c(nc2c1)OCC1CCCCN31 (stereo unspecified) | 22 | -17 | -51 | 48* | 55 | -4
Clc1ccc(Cn2nnc(-c3ccccc3)n2)cc1 | -2 | -26 | -53 | 47* | 72 | nt
CC1CCN(Cc2c(C(=O)N/N=C/c3cc(Br)ccc3O)nnn2-c2nonc2N)CC1 | -4 | 49* | 65* | -70 | -63 | 12
SMILES | Wnt bcat act | LMP1 NFkB inh | MITF TRPM1 inh | esBAF inh | MITF TRPM1 HTS | Statin myotox sup
COc1cccc(NC(=O)N2C[C@H](O)COC[C@@H]3O[C@H](CC(=O)NCCCN4CCOCC4)CC[C@H]32)c1 | nt | nt | nt | -2 | nt | -17
COc1ccc(N(Cc2cc(=O)[nH]c3ccccc23)C(=O)c2ccco2)cc1 | 0 | -15 | 21 | 0 | -19 | 135*
COc1ccccc1/C=N\Nc1ccccc1[N+](=O)[O-] | 29 | -39 | -83 | nt | nt | nt
Cc1ccc(-c2nnc(SCC(=O)N/N=C/c3ccccc3C(=O)O)n2-c2ccccc2)cc1 | 1 | nt | nt | nt | nt | nt
Cc1cc(C)nc(Nc2n[nH]c(-c3ccc(N)cc3)n2)n1 | 47* | 11 | -24 | 11 | nt | 2
O=C(C1CCC1)N1CCCc2cc(S(=O)(=O)N3CCN(c4ccccc4)CC3)ccc21 | -4 | -8 | 4 | 1 | -4 | 149*
O=C(CN1/C(=C(/O)c2ccccc2)C(=O)c2ccccc2S1(=O)=O)c1ccccc1 | nt | 4 | 8 | 8 | -5 | 4
CCOC(=O)Cc1csc(NC(=O)COc2c(C)cccc2C)n1 | 0 | -2 | 2 | nt | 0 | nt
CC(=O)O[C@H](COc1c2ccoc2cc2oc(=O)ccc12)C(C)(C)O | 1 | 1 | nt | 16 | nt | 5
N#Cc1nc(-c2ccco2)oc1N1CCCC1 | -1 | -6 | 3 | 0 | -5 | 112*
COc1ccc(/C=N/NC(=O)c2nnn(-c3nonc3N)c2-c2cccs2)cc1OC | ? | 2 | -27 | 4 | 28 | 10
O=[N+]([O-])c1nn(-c2ccc(Cl)cc2)n(O)c1=NCc1ccccc1 | 40* | -4 | -8 | 23 | 11 | 11
COC(=O)c1ccc(CN(c2ccccn2)S(=O)(=O)c2ccccc2)cc1 | -1 | 2 | 3 | 1 | nt | 3
O=S(=O)(/C(=C\c1ccc(C(F)(F)F)cc1)c1nc2ccccc2[nH]1)c1ccccc1 | nt | 1 | 97* | nt | -97 | nt
O=C(NNc1nc2ccccc2s1)C1CC1 | nt | -7 | 2 | -2 | -7 | -1
CC(NC(=O)C(Cc1ccccc1)n1cccc1)c1ccccc1 (stereo unspecified) | 1 | -10 | 2 | nt | 0 | nt
O=C(Nc1ccc(Cl)cc1Cl)c1ccc2ncsc2c1 | ? | nt | -189 | 59* | 112* | 2
Cc1ccc(OCC(=O)Nc2ccccc2F)cc1 | 41* | -8 | -72 | nt | nt | nt
O=C(Oc1ccc(Cl)cc1)N1CCCCC1 | nt | -23 | -70 | 50* | nt | -7
COc1ccccc1N(CC(=O)Nc1ccccc1C)S(C)(=O)=O | -4 | 3 | 3 | nt | -3 | nt
Cc1nn(-c2ccccc2)c(C)c1C(=O)OCC(=O)Nc1ccccc1 | 21 | -4 | -83 | 56* | 86* | 17
CC1CCC(=O)N(CCSc2ccccc2)CC1 (stereo unspecified) | 33* | -9 | -88 | -14 | 87* | -2
COc1ccc(OC)c(NC(=O)c2cc(-c3cc(C)ccc3O)n[nH]2)c1 | 3 | -10 | 0 | 0 | 2 | -58
COc1cc2c(CCNC(C)=O)c[nH]c2cc1Cl | 3 | 74* | -11 | 8 | 12 | 6
Cc1onc(-c2c(F)cccc2Cl)c1C(=O)Nc1nc2ccccc2[nH]1 | nt | -24 | -2 | 18 | 10 | 13

Bioassay records as filed in PubChem.
